# ChEMBL document CHEMBL3988442, “University of Dundee, Small-Polar-MMV Screening Library” (2021)
# The whole screen tested about 48,000 compounds, of which about 13,000 (27%) showed an effect of 50% or more. The list shows a part of the results.
# Tested on: Wolbachia pipientis
# Assay: Anti-Wolbachia Cell-Based Screen
# Format: functional
# Set-up: scale not given: in the data most compounds retested in dose-response had high values
# Conditions: 5 µM
row,SMILES,Percent Effect [%]
1,Cc1ccc(C(=O)N2CCCCC2CN(C)C)cc1 (stereo unspecified),107.2
2,Cc1nn(C)cc1-c1cc(C(=O)NCC(C)(C)c2ccccc2F)n[nH]1,89.7
3,N#CC1(C(=O)N2CCN(c3nccs3)CC2)CCCCC1,-10.71
4,CC(C)c1nc(C(=O)N2C[C@H]3CC[C@@H]2CN(C2CCOCC2)C3)cs1,-6.079
5,O=C(CCc1cn[nH]c1)N1CCC(C2CCN(c3ncccn3)CC2)C1 (stereo unspecified),-3.024
6,CC(C)N(C)Cc1ncn2c1CN(S(=O)(=O)c1cccs1)CCC2.O=C(O)C(F)(F)F,2.779
7,OC(CNC1CCSCC1)c1cccc(OCc2ccccc2)c1 (stereo unspecified),91.01
8,O=C(Cc1ccc2c(c1)OCCO2)NC1CCCC1,-1.576
9,Cc1cc(C)cc(C(C)NC(=O)c2ccc(CS(C)(=O)=O)o2)c1 (stereo unspecified),-2.298
10,CC(=O)Nc1nc(C(=O)N2CCCC(n3nc(C)cc3C)C2)cs1 (stereo unspecified),-2.313
11,Cc1ccc(CN2Cc3nnn(C)c3C(COCC3CC3)C2)s1.O=C(O)C(F)(F)F (stereo unspecified),100.2
12,CCC(CNC(=O)c1ccc(=O)[nH]n1)N1CCc2ccccc2C1 (stereo unspecified),-13.41
13,Oc1ccccc1CN1C[C@H](O)C[C@H]1c1nc(Cc2ccccc2)no1,2.62
14,OCC1CCCCN1CCn1ccnc1-c1nc2ccccc2[nH]1 (stereo unspecified),1.292
15,O=C(O)C(F)(F)F.O=C(O)C(F)(F)F.c1ccc(OCC2CC3(CCN(c4ncccn4)CC3)CO2)nc1 (stereo unspecified),3.683
16,Nc1nc2c(c(NC3CCCC3)n1)CCN(C(=O)C1CCOC1)CC2 (stereo unspecified),4.82
17,CC(C)CCN1N=C(C(=O)N2CCCCCC2)S(=O)(=O)c2ccccc21,20.76
18,Cc1ccc(NC(=O)C2CSCN2C(=O)c2cc[nH]n2)c(C)c1 (stereo unspecified),9.143
19,O=C(NC[C@H]1OC[C@@H](NC2CCOCC2)[C@@H]1O)C1CCCC1,-16.92
20,CCc1ncc(C(=O)N(CCOC)Cc2ccccc2F)cn1,-19.66
21,CC(C)c1nccn1C1CCCN(C(=O)c2cccc3[nH]ncc23)C1 (stereo unspecified),-3.235
22,CC(C)COC(=O)N1CC(=O)N(Cc2ccco2)CC(O)C1 (stereo unspecified),111.6
23,Cc1nn(-c2ccccc2Cl)c(C)c1CCC(=O)NCCS(C)(=O)=O,98.33

row,SMILES,Percent Effect [%]
1,Cn1cc(CNC(=O)Nc2ccc(S(=O)(=O)C(F)F)cc2)cn1,-23.54
2,N[C@H]1CN(Cc2cnc(N3CCCC3)nc2)C[C@@H]1C1CC1,-16.17
3,COc1ccccc1C(C)CNC(=O)c1[nH]ncc1Br (stereo unspecified),42.12
4,CC(C)CC(C#N)NC(=O)CCNC(=O)C(C)(C)C (stereo unspecified),9.809
5,CN(C)C(=O)COC[C@]12COC[C@H]1CN(CC1CCC1)C2.O=C(O)C(F)(F)F,-8.978
6,CCS(=O)(=O)c1ccc(N2CCC(NC(=O)C3CCCCC3)CC2)cc1,14.13
7,CCOC(=O)N1CCN(CC(=O)Nc2nnc(CC)s2)CC1,-11.16
8,c1ccc(C2CCN(c3cncc(-n4cccn4)n3)CC2)cc1,-3.284
9,CCc1nc(CC(=O)N2CCC(C(=O)N(CC)CC)CC2)cs1,9.803
10,O=C(NC1CCCC1)NC1CCC(C(=O)N2CCSCC2)CC1 (stereo unspecified),9.425
11,CCc1[nH]c2c(CNC(=O)C3CCN(C)C3)cc(C)cc2c1C (stereo unspecified),-4.959
12,Cc1nccc(C2CCCN(C(=O)c3cncnc3)C2)n1 (stereo unspecified),134.6
13,Cn1ccc(CN2CCC3(CC2)CC(Nc2ccccn2)CO3)n1.O=C(O)C(F)(F)F (stereo unspecified),-6.155
14,CC(=O)N1CCC(Nc2cccc(OC(F)F)c2C)CC1,-10.39
15,CCN1CC2(CC1=O)CN(C(=O)NC(C)C)CCN(C(=O)NC(C)C)C2,115.2
16,COc1cc2ncn(Cc3ncc[nH]3)c(=O)c2cc1OC,88.22
17,Cc1cncc(C(=O)N2CCN(c3cnn(C)c(=O)c3)CC2)c1,-23.7
18,CN1CCN(C2CCN(C(C(N)=O)c3ccccc3)CC2)C1=O (stereo unspecified),-3.145
19,Cc1cnc2c(S(=O)(=O)NCC3CCS(=O)(=O)C3)cccc2c1 (stereo unspecified),-2.686
20,COc1cccc2c1OCC(NCCc1cnn(-c3ccccc3)c1)C2 (stereo unspecified),-5.519
21,CCc1nncn1CCNC(=O)Nc1ccc(OC)c(C)c1,-6.777
22,CCCc1cc(C(=O)N2CCOC(c3nc(-c4cccs4)no3)C2)no1 (stereo unspecified),6.079
23,Cc1cc(Br)cnc1NCCN1CCC(N(C)C)CC1,23.33

row,SMILES,Percent Effect [%]
1,Cc1ncc2c(n1)CN(c1ncnc3[nH]ccc13)CC2,103
2,O=C(OCCNc1ncccn1)c1ccc(Cl)s1,-0.7929
3,Cc1cccc(C(=O)NCCNCC2CNc3ccnn3C2)c1 (stereo unspecified),-9.397
4,CCN1CC2(CC1=O)CN(C(C)=O)CCN(S(C)(=O)=O)C2 (stereo unspecified),-3.303
5,CC1(C(=O)NCc2ccsc2)CCOCC1,107.3
6,CS(=O)(=O)N1CC[C@H]2OCC[C@@]2(C(=O)NCC2CC2)C1,83.9
7,COc1cc(N2C[C@H]3OCC[C@H]3[C@H](C(=O)NC3CC3)C2)ncn1,-4.655
8,Cc1c[nH]c(C2CCCN(Cc3ccccc3C(=O)O)C2)n1.O=CO (stereo unspecified),102.4
9,CCN(CCNC(=O)c1ccccc1OCCOC)C1CC1,11.11
10,CC[C@H]1CN(C(=O)C(C)(C)C)CC[C@H]1CC(=O)O,0.9693
11,Cc1nccn1C1(C(=O)O)CCN(Cc2ccc3nsnc3c2)CC1,4.136
12,CC(C)c1nc(C2CCCN2CCS(C)(=O)=O)no1 (stereo unspecified),108.9
13,COCC(=O)N1Cc2nccn2CC(CN(C)Cc2cccnc2)C1 (stereo unspecified),3.316
14,Cc1nccc(N[C@H]2CN(CCS(C)(=O)=O)C[C@@H]2C2CC2)n1,-10.57
15,CCCNC(=O)CN1CCOC(CC)C1 (stereo unspecified),-15.19
16,Cc1cccc(C)c1OC1CN(C(=O)C2CCCN(C(=O)N(C)C)C2)C1 (stereo unspecified),-13.19
17,COc1ccccc1-n1nc(C(C)C)nc1Cc1nnc(N)s1,123.2
18,CC(C)(O)CCc1cccc(C(=O)N[C@H](C(N)=O)c2ccccc2)c1,-7.223
19,CC1CCN(C(=O)[C@H]2C[C@@H]3CCN(CC4CCOCC4)C[C@@H]3O2)CC1.O=C(O)C(F)(F)F,-3.152
20,CSCC(C)(O)CNc1ncccc1C(F)(F)F (stereo unspecified),8.156
21,CC(NC(=O)CCCOc1cccc(F)c1)c1ccncc1 (stereo unspecified),-15.4
22,COCC(C)NC(=O)c1cn(C(C)C)cc2c(=O)[nH]nc1-2 (stereo unspecified),106.6
23,NC(=O)c1ccc(N2CCCCC2)c(NC(=O)c2cc(F)ccc2F)c1,-3.666

row,SMILES,Percent Effect [%]
1,CCc1cc(N2CCCC(c3noc(CC)n3)C2)ncn1 (stereo unspecified),-9.129
2,O=C(NCc1nnc2n1CCC2)c1ccc(C2CCCO2)s1 (stereo unspecified),92.93
3,CC(C)CS(=O)(=O)N1C[C@H]2C[C@H](C(=O)N3CCN(C)CC3)[C@@H](C1)O2.O=C(O)C(F)(F)F,100.5
4,COc1c(C2CCCN2Cc2csc(C(C)C)n2)c(C)nn1C (stereo unspecified),4.743
5,CN(C)c1cc(CNC(=O)Nc2nccs2)ccn1,125
6,COc1c(CNCc2ccc(C(=O)N(C)C(C)C)cc2)c(C)nn1C,196.4
7,CS(=O)(=O)NCCc1cccc2cccnc12,-14.96
8,O=C(c1coc(CN2CCN(c3ccccc3F)CC2)n1)N1CC=CC1,-19.74
9,CC(C)CS(=O)(=O)N1C[C@H]2C[C@H](C(=O)N3CCCC3)[C@@H](C1)O2,109.6
10,Cc1cc(NC(=O)CCN2CCCCC2Cn2cccn2)no1 (stereo unspecified),107.3
11,Cc1nc(C)c2c(n1)CCN(Cc1nccn1C)CC2.O=C(O)C(F)(F)F,102.7
12,CCS(=O)(=O)NCC(=O)N1CC2(CCCC2)c2c(F)cccc21,-9.992
13,Cc1noc(C)c1CN1CC2(CCN(C(=O)c3ccc[nH]3)C2)CC1=O (stereo unspecified),-7.535
14,Cn1ccnc1SCCNC(=O)c1cc(S(N)(=O)=O)ccc1F,-8.563
15,Cn1cc(C(=O)N2CCCC2c2ccc3c(c2)OCCO3)ccc1=O (stereo unspecified),14.96
16,CCOCC(=O)N1CCC(c2nc(-c3cccnn3)no2)CC1,-10.28
17,O=C(C1CCOCC1)N1CCC2(CCC(C(=O)N3CCCC3)O2)CC1 (stereo unspecified),-2.84
18,CCN(CC)Cc1nc2c(o1)CN(C(=O)c1ccc3[nH]ccc3c1)C2.O=CO,2.766
19,Cc1cccnc1CN(C)C(C(=O)O)c1ccc(-n2cccn2)cc1 (stereo unspecified),-2.38
20,O=S(=O)(CCN1CCOC(Cn2cccn2)C1)c1ccccc1 (stereo unspecified),-8.739
21,COc1cccc(CNC[C@@]2(COc3cccnc3)C[C@@H](O)[C@@H](O)C2)c1.Cl.Cl,-11.87
22,COCc1noc(-c2ccc(N(C)Cc3nccs3)nc2)n1,22.14
